hgDAF-12 ag – activates the H. glycines DAF-12 receptor ligand-binding domain. HEK293 GAL4-hgDAF12 UAS-luciferase reporter, agonist luminescence; normalized to butyrate control. activation, % at 6.8 µM. 370,000 tested, 1.8% active;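 active means activation above a cutoff set at the mean of all screened compounds plus 3 SD, cut at about 10% in these data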;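 further: 0% = DMSO wells and 100% = sodium butyrate wells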
Wnt bcat act – activates Wnt/beta-catenin signaling in a reporter cell assay | activation, % at 9.35 µM | AID 743398 | activator, plate reader | 300,000 tested, 1.2% active; in the data active means activation above about 30%, passing the limit was not always enough; inconclusive means no clear call, values can overlap the other calls;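 further: 0% = neutral control wells and 100% = positive control wells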
DAX1 inh – inhibitors of DAX1 repression of SF-1 activated StAR promoter; HEK293T StAR-luciferase reporter, SF-1/DAX-1 repression relief; inhibition, % at 6.8 µM; 370,000 tested, 1.1% active;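 active means inhibition above the mean over all tested compounds plus 3 SD, cut at about 3.6% in these data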;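 further: 0% = DAX-1 cells with DMSO and 100% = cells lacking DAX-1 with DMSO; higher inhibition means more luminescence from relief of DAX-1 repression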
hcDAF12 agonist – activators of H. contortus DAF-12 nuclear receptor; HEK293 hcDAF-12 lit1-tk-luc reporter, luminescence; 0% DMSO, 100% Δ7-dafachronic acid; activation, % at 6.8 µM; 370,000 tested, 1.4% active;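 active means activation above the mean of all tested compounds plus 3 SD, cut at about 5.5% in these data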;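 further: 100% = response to 3 µM Δ7-dafachronic acid high control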
ssDAF12 agonist – activates DAF-12 receptor from parasite S. stercoralis. HEK293 ssDAF-12/GRIP1 lit1-tk-luc reporter, luminescence; % of 3 µM dafachronic acid response. activation, % at 6.8 µM. 370,000 tested, 1% active;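 active means activation above the mean over all tested compounds plus 3 SD, cut at about 0.9% in these data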;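 further: 0% = DMSO-only wells and 100% = 3 µM delta7-dafachronic acid wells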
esBAF inh – SWI/SNF esBAF complex inhibition; mouse ES cells, Bmi1-luciferase knock-in reporter, 24 h; 100% = twice the neutral-well signal; reporter increase, % at 12.5 µM; 350,000 tested, 2% active; in the data active means activation above about 40%; inconclusive means no clear call, values can overlap the other calls;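 further: 0% = median of the plate's neutral control wells and 100% = double that signal; a rise in the Bmi1 reporter signal indicates esBAF inhibition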
LXRb hcDAF ctr – counter-screen for hcDAF-12 agonists: agonists of human LXR-beta | AID 743027 | HEK293 Gal4-LXR tk-luc reporter, luminescence, 24 h; normalized: DMSO 0%, positive control 100% | 3,400 tested, under 10 active | activation, % at 6.8 µM | shares compounds with hcDAF12 agonist;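 active means mean percent activation of the reporter above a cutoff set as the average over tested compounds plus their standard deviation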
Target sequence (P55055 whole entry, looked up, the tested form may be a part): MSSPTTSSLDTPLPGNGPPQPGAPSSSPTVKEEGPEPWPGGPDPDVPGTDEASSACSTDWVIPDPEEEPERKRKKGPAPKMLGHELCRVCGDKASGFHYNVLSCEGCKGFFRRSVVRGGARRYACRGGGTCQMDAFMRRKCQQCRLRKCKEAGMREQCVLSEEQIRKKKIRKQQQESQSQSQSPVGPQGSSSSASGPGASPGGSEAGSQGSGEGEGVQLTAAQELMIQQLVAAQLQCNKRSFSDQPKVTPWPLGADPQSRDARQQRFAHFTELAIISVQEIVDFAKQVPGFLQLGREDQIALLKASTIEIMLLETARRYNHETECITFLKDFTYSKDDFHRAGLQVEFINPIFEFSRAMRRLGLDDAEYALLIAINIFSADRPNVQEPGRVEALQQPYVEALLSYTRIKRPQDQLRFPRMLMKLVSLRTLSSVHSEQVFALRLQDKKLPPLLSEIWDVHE
hcDAF12 ag – confirmation of H. contortus DAF-12 agonists; 3,400 tested, 61% active; shares compounds with hcDAF12 agonist; HEK293 hcDAF-12 lit1-tk-luc reporter, luminescence; % of Δ7-dafachronic acid response; activation, % at 6.8 µM;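 active means mean activation across triplicate tests above the threshold derived from the earlier primary screen, cut at about 5.5% in these data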;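 further: 0% = DMSO only wells and 100% = 3 µM Δ7-dafachronic acid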
Numbers without * were called inactive; ? = inconclusive; / = not tested or not shown. The list is not random: actives were taken first. Their share in the collection is about 4.2%.

SMILES | hgDAF-12 ag | Wnt bcat act | DAX1 inh | hcDAF12 agonist | ssDAF12 agonist | esBAF inh | LXRb hcDAF ctr | hcDAF12 ag
CCC(=O)NNc1ncnc2ccccc12 | -0.6 | 28.1 | 0.1 | 6.9* | 0.3 | 14.7 | -0.1 | 4.7
CCOC(=O)Cc1csc(NC(=O)c2ccc(C)o2)n1 | 2.1 | / | -0.3 | -0.7 | -1.6 | 14.8 | / | /
Cc1noc(C)c1NC(=O)N(C)C[C@H]1Oc2ccc(NC(=O)CCC(F)(F)F)cc2CC(=O)N([C@H](C)CO)C[C@@H]1C | / | / | / | / | / | -1.6 | / | /
CC(=O)Nc1ccc(NC(=S)NC(=O)C2CC2)cc1 | 1.1 | 3.0 | 2.4 | 1.8 | -0.2 | 6.2 | / | /
Clc1ccc(Nc2nc(-c3ccncc3)cs2)cc1 | 6.7 | / | 1.0 | 1.3 | 0.6 | 29.5 | / | /
C[C@@H](NC(=O)C[C@H]1C=C[C@H](NC(=O)CN2CCOCC2)[C@@H](CO)O1)c1ccccc1 | / | / | / | / | / | -3.5 | / | /
COc1ccccc1C(=O)N/N=C(\C)CC(=O)Nc1ccc(Cl)cn1 | 5.3 | 2.8 | 2.5 | 6.6* | 0.0 | / | -0.1 | 2.6
O=C(O)c1ccccc1Cc1ccc2c(c1)CCCC2 | 3.7 | -7.0 | -0.7 | -0.2 | -1.1 | -1.4 | / | /
CO[C@H]1CN(C)C(=O)c2ccc(NC(C)=O)cc2OC[C@@H](C)NC[C@@H]1C | / | / | / | / | / | -4.7 | / | /
CC(CCN1CCC(C(O)(c2ccccc2)c2ccccc2)CC1)Oc1ccc(OC(F)(F)F)cc1 (stereo unspecified) | 4.7 | / | 0.5 | 7.5* | 0.3 | / | -0.2 | 2.8
COc1cc2cc(C(c3nnnn3C(C)(C)C)N3CCc4ccccc43)c(=O)[nH]c2cc1OC (stereo unspecified) | -0.8 | -4.4 | -0.3 | 7.3* | -0.5 | 2.0 | -0.5 | -0.2
Cc1noc(C)c1S(=O)(=O)N(C)C[C@H]1OCCCC[C@@H](C)Oc2ccc(NC(=O)Nc3ccc(C(F)(F)F)cc3)cc2C(=O)N([C@@H](C)CO)C[C@@H]1C | / | / | / | / | / | -5.9 | / | /
O=c1c2ccccc2cnn1-c1ccc(Cl)cc1 | 16.8* | / | 2.9 | 12.1* | 1.9* | 13.9 | 1.6 | 10.2*
CCCC#Cc1ccc2c(c1)O[C@@H](CN(C)Cc1cccnc1)[C@@H](C)CN([C@H](C)CO)S2(=O)=O | / | / | / | / | / | -0.7 | / | /
O=C(c1ccccc1)C1Oc2ccccc2C2CC(c3cccs3)=NN12 (stereo unspecified) | 7.1 | 7.4 | 2.2 | 8.3* | -0.7 | 33.3 | -0.3 | 3.2
COc1ccccc1CNC(=O)C[C@@H]1C[C@@H]2c3cc(NC(=O)NC4CCCC4)ccc3O[C@@H]2[C@@H](CO)O1 | / | / | / | / | / | 3.3 | / | /
O=C(O)c1ccc(-c2noc(-c3ccccc3Cl)n2)cc1 | 9.0 | 39.4* | 2.6 | 8.2* | 0.6 | 3.0 | 1.4 | 9.9*
COc1ccccc1Cc1nc(-c2ccc(Br)o2)no1 | 3.6 | 25.2 | 2.8 | 8.1* | 0.7 | 36.8 | 0.2 | 8.0*
C/C(=N\NC(=O)c1c[nH]c2ccccc12)c1ccc2c(c1)OCO2 | 7.6 | -0.3 | 1.1 | 7.2* | 0.5 | / | 0.0 | 0.4
O=C(Nc1ccc2c(c1)[C@@H]1C[C@@H](CC(=O)N3CCCCC3)O[C@@H](CO)[C@@H]1O2)C1CCOCC1 | / | / | / | / | / | -0.2 | / | /
O=C(CC1CCCCC1)NCCOc1ccccc1 | 4.8 | / | 0.3 | -1.3 | -2.0 | / | / | /
COc1ccc(O)c(-c2cc(-c3ccccc3Cl)[nH]n2)c1 | 7.0 | 12.9 | 0.6 | 7.5* | 0.4 | 73.7* | 0.4 | 4.3
O=C(COc1ccccc1Cl)Nc1ccc(Cl)cn1 | 15.2* | 51.7* | 2.6 | 9.0* | 1.4* | 30.2 | 1.4 | 10.8*
O=C(Cc1ccccc1[N+](=O)[O-])NCc1ccc2c(c1)OCO2 | 12.0* | 18.3 | 1.9 | 8.8* | 2.2* | / | 0.6 | 8.6*
Cn1ccnc1Sc1ccc(/C=N/NC(=O)c2ccccc2O)cc1[N+](=O)[O-] | 5.5 | / | 0.0 | 9.5* | 0.6 | 35.5 | 0.1 | 7.2*
SMILES | hgDAF-12 ag | Wnt bcat act | DAX1 inh | hcDAF12 agonist | ssDAF12 agonist | esBAF inh | LXRb hcDAF ctr | hcDAF12 ag
CN(C)C(CNC(=O)CCS(=O)(=O)c1ccccc1)c1ccccc1 (stereo unspecified) | 3.9 | -0.6 | -0.2 | 8.9* | 0.5 | -2.9 | -0.1 | 7.1*
CO[C@@H]1CN(C)C(=O)c2ccc(NC(=O)c3ccc(F)cc3)cc2OC[C@@H](C)N(C(C)=O)C[C@H]1C | / | / | / | / | / | -2.2 | / | /
COC(=O)c1ccc(N=NNc2ccc(C(=O)OC)cc2)cc1 | 6.6 | 15.5 | 3.2 | 10.2* | -0.2 | / | 1.4 | 12.3*
C[C@@H]1CN([C@H](C)CO)S(=O)(=O)c2ccc(C#CCN(C)C)cc2O[C@H]1CN(C)Cc1ccc(F)cc1 | / | / | / | / | / | -3.8 | / | /
O=c1oc(-c2cccs2)nc2sc3c(c12)CCCC3 | 0.6 | -4.2 | 0.4 | -0.1 | -1.3 | 26.1 | / | /
O=C1CC(c2ccco2)Sc2nc3ccccc3n21 (stereo unspecified) | 8.4 | 46.5* | 1.6 | 9.8* | 2.8* | 0.3 | 0.3 | 10.2*
NC(=O)C1CCN(c2nc(-c3ccc4c(c3)CCO4)cs2)CC1 | 5.3 | / | / | 1.7 | -0.1 | / | / | /
CO[C@H]1CN(C)C(=O)c2ccc(NC(=O)C3CCCC3)cc2OC[C@H](C)N(CCC(F)(F)F)C[C@H]1C | / | / | / | / | / | 6.6 | / | /
c1ccc(Nc2nc(-c3ccccn3)cs2)cc1 | 13.0* | 39.7* | 2.3 | 12.8* | 1.3* | 25.5 | 1.6 | 11.1*
COc1ccc2c(c1)[nH]c1c(=O)n(N)cnc12 | 0.8 | 1.7 | 0.8 | 9.7* | 0.8 | 13.3 | -0.1 | 6.4*
Cc1cccc2sc(NS(=O)(=O)c3ccccc3)nc12 | -0.3 | 0.4 | 0.3 | 11.7* | -0.1 | -3.5 | -0.1 | 2.3
CC1(C)CC(=O)C(C=Nc2ccc(O)cc2)=C(O)C1 | -0.3 | 6.3 | -0.7 | -0.5 | -1.3 | 4.0 | / | /
CC(=O)N1[C@@H]2c3ccc(-c4ccccc4)c(=O)n3C[C@H]1[C@H](CO)[C@H]2C(=O)Nc1ccccc1 | / | / | / | / | / | -1.6 | / | /
CCOC(=O)c1sc(=NC(=O)c2ccc(Cl)s2)n(C)c1C | 8.4 | 7.7 | 2.0 | 6.7* | 0.5 | / | 1.5 | 15.2*
CCCC#Cc1cnc2c(c1)C(=O)N([C@@H](C)CO)C[C@H](C)[C@H](CN(C)C(=O)NCCC)O2 | / | / | / | / | / | -1.5 | / | /
Cc1nc2ccccc2nc(C)c1=NOCc1ccccc1Cl | 11.4* | 9.6 | 1.0 | 8.7* | -0.3 | / | -0.3 | -0.8
Cc1ccc(S(=O)(=O)N(C)C[C@@H]2Oc3ccc(NS(=O)(=O)c4ccc(F)cc4)cc3CC(=O)N([C@H](C)CO)C[C@@H]2C)cc1 | / | / | / | / | / | -0.7 | / | /

Source: PubChem BioAssay (several laboratories)
